# Results as given in PubChem BioAssay.
# “And” between values parts separate entries of the source, which are not always exact repeats. Identical values can stand only once. For some assays here: Measured potencies and affinities stand elsewhere. The source made the active and inactive calls. Unless noted, no stated cut-off is given here; in the data, active means parasite load remaining mostly below about 12% (no sharp cut-off); inactive means mostly above about 10%.
# What was measured:
# [1] = P. berghei load reduction in hepatocytes – cell-based, HepG2, luciferase luminescence, HepG2 viability, primary screen (AID 624349);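 further: 100% = mean of DMSO negative control wells on the same plate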; conditions: P. berghei liver stage in HepG2, luciferase luminescence, concentration not given here; parasite load remaining: stronger effect = lower value; viability: measured here: HepG2 viability without parasites
# [2] = molecular target: 6-phosphogluconate dehydrogenase, decarboxylating (Homo sapiens) (UniProt P52209); test: inhibition of human phosphogluconate dehydrogenase – biochemical, recombinant enzyme, NADPH absorbance, primary screen (AID 1159550;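 active means at least 20% inhibition of 6-phosphogluconate dehydrogenase activity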); conditions: recombinant 6PGD, NADPH absorbance 341 nm; at 10 µM; stronger effect = higher value
# [3] = EMT-state selective cytotoxicity in co-culture – imaging, PC-3E GFP, TEM4-18 mCherry, primary screen (AID 1345086;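 active means compounds killing one labelled cell type while sparing the other, by normalised counts and ratio limits, not self-fluorescent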;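 on all read-outs here: cells exposed to compound for 72 h before imaging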;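 on red/green cell ratio (normalised): normalised mesenchymal count divided by normalised epithelial count so high means epithelial killing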); conditions: PC-3E GFP / TEM4-18 mCherry co-culture, imaging cell counts, at 1 µM; for red/green cell ratio (normalised): actives lie on both sides, counts scaled to control wells, 1 = unselective
# [4] = viability loss with induced miR-34 in A549 – imaging, A549 dox-inducible miR-34, nuclei and caspase counts, primary screen (AID 1347080;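 active means compounds whose cell count with miR-34 switched on is under 0.7 times the count with it off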); conditions: A549 miR-34 inducible, Hoechst nuclei count, 48 h
# [5] = MELAS cybrid and Rieske KO viability enhancers – cell-based, MELAS cybrids, Rieske KO mouse fibroblasts, CellTiter-Glo, primary screen (AID 1508586;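 active means mean z-score across replicates of 1.96 or higher in either the MELAS or the Rieske mutant cell line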;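 further: z relative to plate mean and SD of compound and empty wells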); conditions: low glucose
# [6] = molecular target: Mitogen-activated protein kinase 7 (Homo sapiens) (UniProt Q13164); test: Gal4-ERK5 driven luciferase induction – cell-based, HTS, primary screen (AID 1508626;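 active means luciferase signal above three times the same-plate solvent-only control wells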;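 further: luciferase driven by Gal4-ERK5 fusion binding five Gal4 sites before minimal TATA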); conditions: HeLa Gal4-ERK5 transactivation, 18 h, at 5 µM, stronger effect = higher value
# [7] = blockers of polyQ-driven CASP3 activation – cell-based (AID 1583); conditions: polyglutamine-induced caspase-3 activation, cell assay; stronger effect = higher value;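 tested at 10 µM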
# [8] = yeast 75Q aggregation reduction – 75Q-TubU reporter (AID 1593); conditions: Yeast 75Q polyglutamine aggregation reporter
# [9] = restoration of touch response, mutant HTT neurons – whole organism, C. elegans mechanosensory neurons, N-terminal huntingtin (AID 1599); conditions: C. elegans polyQ-huntingtin mechanosensory neurons, stronger effect = higher value
# [10] = blockers of cytochrome c efflux from mitochondria – biochemical, purified mitochondria (AID 1603); conditions: stronger effect = lower value;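 further: mouse liver mitochondria challenged with calcium chloride; signal normalized to the plate average as 100%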
# [11] = polyglutamine aggregate formation blockers (AID 1604); conditions: polyglutamine-induced protein aggregation inhibition assay; stronger effect = higher value; tested at 2.5 µM
# [12] = glutamate transport activators, MN-1 cells, MN-1 cell line (AID 1612); conditions: MN-1 motor neuron cells, stronger effect = higher value;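 further: tested at 1 µM final; 0% = mean of DMSO vehicle wells on each plate; positive means more glutamate uptake than control and negative means less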
# [13] = GFP-Q80 aggregate reduction, neuronal-like cells, cell-based, NGF-treated PC12, GFPQ80 (AID 1614); conditions: PC12 NGF-treated GFP-polyQ80 inclusion reduction;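 further: lower means fewer inclusions and 0 means no inclusions at all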
# [14] = 75Q-TubH aggregate inhibition, S. cerevisiae, yeast (AID 1616); conditions: S. cerevisiae 75Q-TubH polyglutamine aggregation suppression; stronger effect = higher value
# [15] = blockers of cellular phospholipid synthesis – cell-based, LOPAC library, screen 4, primary screen (AID 1347384; call rule not given here); conditions: animal cells, phospholipid biosynthesis inhibition screen; at 10 µM
# [16] = galactose survival enhancers in mitochondrial complex I cybrids – cell-based, galactose medium, ATP luminescence, primary screen (AID 1645843;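 active means z-score of at least 1.8 in each of two replicates, scored against plate mean and spread of sample wells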;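 further: positive z means more ATP and so rescue of galactose-driven cybrid death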); conditions: complex I mutant cybrid cells, 72 h, stronger effect = higher value
# [17] = molecular target: NAD(+) hydrolase SARM1 (Homo sapiens) (UniProt Q6SZW1); test: blocking NAD cleavage by SARM1 SAM-TIR – cell lysate, NAD-Glo luminescence (AID 1508614;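 active means compound whose remaining NAD level is above about 45 nM, limit read from the data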); conditions: SAM-TIR HEK293T lysate NADase, at 1 µM, stronger effect = higher value
# [18] = measured here: epithelial PC-3E GFP cell survival
# [19] = measured here: mesenchymal TEM4-18 mCherry cell survival
# [20] = stronger effect = lower value, cell number ratio, induced over uninduced
# [21] = measured here: relative caspase fold change +Dox/-Dox
# [22] = measured here: total cells with miR-34 induction, stronger effect = lower value
# [23] = measured here: total cells without miR-34 induction
# [24] = MELAS cybrid survival, CellTiter-Glo 48 h, stronger effect = higher value
# [25] = Rieske KO mouse fibroblast survival, CellTiter-Glo 72 h
# Sequence of 6-phosphogluconate dehydrogenase, decarboxylating (Homo sapiens) (P52209 whole entry, looked up): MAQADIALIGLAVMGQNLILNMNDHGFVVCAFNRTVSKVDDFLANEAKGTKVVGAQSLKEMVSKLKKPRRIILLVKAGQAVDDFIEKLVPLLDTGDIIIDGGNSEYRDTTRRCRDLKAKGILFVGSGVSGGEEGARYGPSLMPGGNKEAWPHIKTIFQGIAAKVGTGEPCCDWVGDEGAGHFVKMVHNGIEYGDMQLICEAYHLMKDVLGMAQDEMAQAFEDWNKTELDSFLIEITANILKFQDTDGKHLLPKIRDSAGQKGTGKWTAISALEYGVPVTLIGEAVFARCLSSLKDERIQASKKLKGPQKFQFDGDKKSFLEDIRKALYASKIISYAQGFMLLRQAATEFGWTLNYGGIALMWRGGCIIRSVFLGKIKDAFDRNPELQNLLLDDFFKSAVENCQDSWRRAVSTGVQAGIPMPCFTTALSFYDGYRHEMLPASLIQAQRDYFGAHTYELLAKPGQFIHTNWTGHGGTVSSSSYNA
# Sequence of NAD(+) hydrolase SARM1 (Homo sapiens) (Q6SZW1 whole entry, looked up): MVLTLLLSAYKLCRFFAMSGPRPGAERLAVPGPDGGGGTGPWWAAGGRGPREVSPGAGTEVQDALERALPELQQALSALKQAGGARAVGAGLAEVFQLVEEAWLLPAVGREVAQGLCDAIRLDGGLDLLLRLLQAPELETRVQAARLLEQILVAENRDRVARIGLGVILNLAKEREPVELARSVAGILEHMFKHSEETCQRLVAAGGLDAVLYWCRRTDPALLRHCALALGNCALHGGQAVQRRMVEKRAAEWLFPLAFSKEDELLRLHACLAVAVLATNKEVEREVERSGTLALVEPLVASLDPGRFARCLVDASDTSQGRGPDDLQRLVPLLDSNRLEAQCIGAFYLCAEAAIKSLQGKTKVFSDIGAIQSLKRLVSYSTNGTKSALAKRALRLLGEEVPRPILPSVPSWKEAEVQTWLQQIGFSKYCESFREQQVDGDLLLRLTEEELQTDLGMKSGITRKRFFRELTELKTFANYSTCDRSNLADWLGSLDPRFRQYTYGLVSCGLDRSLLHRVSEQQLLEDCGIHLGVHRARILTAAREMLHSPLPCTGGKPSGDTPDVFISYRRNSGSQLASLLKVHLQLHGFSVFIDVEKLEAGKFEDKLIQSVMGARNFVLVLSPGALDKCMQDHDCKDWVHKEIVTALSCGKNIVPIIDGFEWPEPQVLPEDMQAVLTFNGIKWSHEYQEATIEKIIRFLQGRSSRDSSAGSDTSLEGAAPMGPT
# Sequence of Mitogen-activated protein kinase 7 (Homo sapiens) (Q13164 whole entry, looked up, the tested form may be a part): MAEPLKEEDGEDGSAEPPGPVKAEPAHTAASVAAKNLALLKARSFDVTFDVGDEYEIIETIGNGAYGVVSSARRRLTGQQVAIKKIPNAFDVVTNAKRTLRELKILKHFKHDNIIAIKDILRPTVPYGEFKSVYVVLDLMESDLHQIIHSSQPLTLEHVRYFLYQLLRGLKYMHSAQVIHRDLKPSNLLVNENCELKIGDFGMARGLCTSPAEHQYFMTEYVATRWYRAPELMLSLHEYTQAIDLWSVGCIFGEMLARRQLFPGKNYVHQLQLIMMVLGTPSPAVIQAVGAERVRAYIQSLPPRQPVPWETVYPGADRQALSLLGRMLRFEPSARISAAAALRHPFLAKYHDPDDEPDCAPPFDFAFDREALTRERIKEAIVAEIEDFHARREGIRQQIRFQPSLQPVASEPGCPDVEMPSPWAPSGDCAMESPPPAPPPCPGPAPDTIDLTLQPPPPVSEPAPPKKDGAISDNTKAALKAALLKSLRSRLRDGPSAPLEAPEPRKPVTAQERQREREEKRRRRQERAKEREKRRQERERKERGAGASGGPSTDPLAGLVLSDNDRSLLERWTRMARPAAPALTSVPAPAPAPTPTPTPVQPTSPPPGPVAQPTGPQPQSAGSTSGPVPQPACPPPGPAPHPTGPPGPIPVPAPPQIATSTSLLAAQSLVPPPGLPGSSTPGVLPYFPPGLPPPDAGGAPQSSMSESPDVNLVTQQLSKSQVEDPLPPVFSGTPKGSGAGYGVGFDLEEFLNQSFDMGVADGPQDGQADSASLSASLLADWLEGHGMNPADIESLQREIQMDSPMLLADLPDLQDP
compound,measurement,setting,value
CC(=O)Oc1ccccc1C(=O)Oc1ccccc1C(=O)O,parasite load remaining,[1],36.8% (inactive) and 92.5% (inactive)
same,viability,[1],53.8% and 90.5%
same,inhibition,[2],14.2% (inactive)
same,red/green cell ratio (normalised),[3],1.07 (inactive)
same,normalised cell number,[3]; [18],0.97
same,normalised cell number,[3]; [19],1.04
same,fold change,[4]; [20],0.938 (inactive)
same,fold change,[4]; [21],0.828
same,cell count,[4]; [22],8700
same,cell count,[4]; [23],9270
same,z-score,[5]; [24],-0.224 (inactive)
same,z-score,[5]; [25],0.071
same,luciferase signal,[6],48 AU (inactive)
O=c1cc(-c2ccccc2)oc2c(O)c(O)ccc12,inhibition,[7],17.3%
same,score,[8],0.23
same,rescue above control,[9],-0.88
same,cytochrome c release ratio,[10],0.65
same,inhibition of aggregation,[11],81.7%
same,glutamate uptake change,[12],0.12%
same,inclusion score,[13],1.5
same,aggregation suppression score,[14],0.00444
same,inhibition,[2],-53.2% (inactive)
same,red/green cell ratio (normalised),[3],0.99 (inactive)
same,normalised cell number,[3]; [18],0.99
same,normalised cell number,[3]; [19],0.98
same,fold change,[4]; [20],1.65 (inactive)
same,fold change,[4]; [21],0.979
same,cell count,[4]; [22],3960
same,cell count,[4]; [23],2390
same,outcome,[15],inactive
same,luciferase signal,[6],32 AU (inactive)
same,z-score,[16],-0.44 (inactive)
C=C1c2c(Cl)ccc(O)c2C(O)=C2C(=O)[C@]3(O)C(O)=C(C(N)=O)C(=O)[C@@H](N(C)C)[C@@H]3[C@@H](O)[C@H]12,inhibition,[7],-20.8%
same,score,[8],0.46
same,rescue above control,[9],1.02
same,cytochrome c release ratio,[10],0.58
same,inhibition of aggregation,[11],84.6%
same,glutamate uptake change,[12],0.44%
same,inclusion score,[13],1
same,aggregation suppression score,[14],0.198
same,parasite load remaining,[1],145% (inactive) and 78.4% (inactive) and 31.4% (inactive)
same,viability,[1],71.2% and 75.1% and 92.1%
same,inhibition,[2],10.5% (inactive)
same,red/green cell ratio (normalised),[3],0.85 (inactive)
same,normalised cell number,[3]; [18],0.99
same,normalised cell number,[3]; [19],0.84
same,fold change,[4]; [20],0.864 (inactive)
same,fold change,[4]; [21],1.07
same,cell count,[4]; [22],8250
same,cell count,[4]; [23],9550
same,remaining NAD,[17],10 nM (inactive)
same,luciferase signal,[6],40 AU (inactive)
C1N2CN3CN1CN(C2)C3,inhibition,[7],10.1%
same,score,[8],0.91
same,rescue above control,[9],-6.88
same,cytochrome c release ratio,[10],1.01
same,inhibition of aggregation,[11],27.8%
same,glutamate uptake change,[12],-31.9%
same,inclusion score,[13],2
same,aggregation suppression score,[14],0.744
same,parasite load remaining,[1],80.4% (inactive) and 31.8% (inactive)
same,viability,[1],76.7% and 89.4%
same,inhibition,[2],6.67% (inactive)
same,red/green cell ratio (normalised),[3],1 (inactive)
same,normalised cell number,[3]; [18],1.13
same,normalised cell number,[3]; [19],1.13
same,fold change,[4]; [20],0.9 (inactive) and 0.915 (inactive)
same,fold change,[4]; [21],0.914 and 0.53
same,cell count,[4]; [22],8000 and 12000
same,cell count,[4]; [23],8890 and 13100
same,z-score,[5]; [24],-0.156 (inactive) and 0.632 (inactive)
same,z-score,[5]; [25],-0.286 and -0.336
same,remaining NAD,[17],10 nM (inactive)
same,luciferase signal,[6],64 AU (inactive)
CC(CN(C)C)CN1c2ccccc2Sc2ccccc21 (stereo not given),inhibition,[7],-4.15%
same,score,[8],1.25
same,rescue above control,[9],0
same,cytochrome c release ratio,[10],1.2
same,inhibition of aggregation,[11],52.6%
same,glutamate uptake change,[12],-15.4%
same,aggregation suppression score,[14],1.08
same,parasite load remaining,[1],56% (inactive) and 101% (inactive) and 20% (inactive)
same,viability,[1],86.7% and 71.6% and 86.5%
same,inhibition,[2],3.47% (inactive)
same,red/green cell ratio (normalised),[3],0.95 (inactive)
same,normalised cell number,[3]; [18],1.1
same,normalised cell number,[3]; [19],1.05
same,fold change,[4]; [20],0.881 (inactive) and 0.895 (inactive)
same,fold change,[4]; [21],1.1 and 2.21
same,cell count,[4]; [22],7480 and 9410
same,cell count,[4]; [23],8490 and 10500
same,z-score,[5]; [24],0.461 (inactive)
same,z-score,[5]; [25],-0.196
same,remaining NAD,[17],10 nM (inactive)
same,luciferase signal,[6],76 AU (inactive)
